Measured values taken from PubChem BioAssay (Tox21).
Results filed as inconclusive are left out. Unmarked numbers belong to inactive results. Calls of active or inactive are those of the source. Calls follow the shape of the full dose curve.

assay: qHTS assay to identify small molecule agonists of the endoplasmic reticulum stress response signaling pathway - cell viability counter screen (AID 1159517); conditions: ESRE-bla HeLa viability, CellTiter-Glo luminescence, 5 h; series mostly up to 61 µM; activity change, negative = cytotoxicity: at the top concentration; also: nearly all actives have a fitted effect of over 50% in size
Source text: U.S. Tox21 Program National Center for Advancing Translational Sciences [NCATS] NIH Chemical Genomics Center [NCGC] U.S. Environmental Protection Agency [EPA] National Institutes of Environmental Health Sciences [NIEHS] National Toxicology Program [NTP] U.S. Food and Drug Administration [FDA] Tox21 Assay Overview: Endoplasmic Reticulum (ER) plays an important role in cellular signaling, protein folding/maturation, stress response, lipid biosynthesis, calcium storage and release etc. Under stress conditions, proteins in ER misfold or unfold, and leading to the expression of ER stress responsive genes. ER stress has been associated with a variety of pathophysiological conditions such as cancer, inflammation, neurodegenerative diseases, diabetes, ischemic heart disease etc. To identify the compounds that induce ER stress response, an ER stress reporter cell line, CellSensor ESRE-bla HeLa (Life Technologies, Carlsbad, CA) containing a beta-lactamase reporter gene under control of the Endoplasmic reticulum Stress Response Element (ESRE) was used to screen Tox21 10K compound library. The cytotoxicity of the Tox21 compound library against the ESRE-bla HeLa cell line was tested in parallel by measuring cell viability using the CellTiter-Glo assay in the same wells.
Tox21 Assay Protocol Summary: ESRE-bla HeLa cells were dispensed at 1,500 cells/6 uL of assay medium per well into black wall/clear-bottom 1536-well plates using a Multidrop Combi (ThermoFisher Scientific, Waltham, MA) dispenser. After the assay plates were incubated at 37 C and 5% CO2 for an overnight, 23 nL of compounds dissolved in DMSO, positive controls or DMSO only was transferred to the assay plate by a Pintool station (Kalypsys, San Diego, CA). The assay plates were incubated at 37 C and 5% CO2 for 5 hr. One uL of LiveBLAzer B/G FRET substrate (Life Technologies) was added using a FRD (Flying Reagent Dispenser, Aurora Discovery, San Diego, CA) and the plates were incubated at room temperature for 2 hr. Fluorescence intensity (405 nm excitation, 460 nm and 530 nm emissions) was measured using an Envision plate reader (PerkinElmer, Shelton, CT). For cytotoxicity, 4 ul/well of CellTiter-Glo reagent was added into the assay plates using an FRD. After 30 min incubation at room temperature, the luminescence intensity was measured using a ViewLux plate reader (PerkinElmer).
% is scaled to controls: 0 for no effect and ±100 for the full control effect; potency is read from the fitted curve at half-maximal effect.

Q: For CC(=O)[O-].CC(=O)[O-].O.O.[Zn+2], which “activity change, negative = cytotoxicity” value is on record?
A: 9.06%

Q: For CCO/N=C(\CC)C1=C(O)CC(c2c(C)cc(C)cc2C)CC1=O (stereo not given), which “activity change, negative = cytotoxicity” value is on record?
A: -9.23%

Q: For ClC1(Cl)C2(Cl)C3(Cl)C4(Cl)C(Cl)(Cl)C5(Cl)C3(Cl)C1(Cl)C5(Cl)C24Cl (stereo not given), which “activity change, negative = cytotoxicity” value is on record?
A: 14.7%

Q: For CO/N=C(/C1=NOCCO1)c1ccccc1Oc1ncnc(Oc2ccccc2Cl)c1F, which “activity change, negative = cytotoxicity” value is on record?
A: 0.586%

Q: Which “activity change, negative = cytotoxicity” value does the source give for CO/N=C(\C(=O)OC)c1ccccc1CO/N=C(\C)c1cccc(C(F)(F)F)c1 here?
A: -8.4%

Q: With CCC1COC(Cn2cncn2)(c2ccc(Cl)cc2Cl)O1 (stereo not given) as the compound, how does the “activity change, negative = cytotoxicity” value read?
A: -0.212%

Q: For O=[N+]([O-])c1ccc(Cl)c(Cl)c1Cl, which “activity change, negative = cytotoxicity” value is on record?
A: -18%

Q: For c1csc(-c2ccc(-c3cccs3)s2)c1, which “activity change, negative = cytotoxicity” value is on record?
A: 4.49%

Q: Which “activity change, negative = cytotoxicity” value does the source give for C=Cc1cccc(CCl)c1 here?
A: -8.25% [at 78.8 µM]

Q: With CCOP(=S)(OCC)Oc1cc(C)nc(N(CC)CC)n1 as the compound, how does the “activity change, negative = cytotoxicity” value read?
A: 6.52%

Q: For CCOP(=S)(NC(C)C)Oc1ccccc1C(=O)OC(C)C (stereo not given), which “activity change, negative = cytotoxicity” value is on record?
A: -19.8%

Q: Which Potency does the source give for Fc1ccc(C(OCCN2CCN(CCCc3ccccc3)CC2)c2ccc(F)cc2)cc1 here?
A: 26.8 µM (active)

Q: Which Potency does the source give for CC(=O)[O][Pb]([c]1ccccc1)([c]1ccccc1)[c]1ccccc1 here?
A: 24.5 µM (active)

Q: With Nc1ccc(N=Nc2ccccc2)cc1 as the compound, how does the “activity change, negative = cytotoxicity” value read?
A: 9.39%

Q: For ClC(Cl)C(Cl)(Cl)Cl, which “activity change, negative = cytotoxicity” value is on record?
A: 0.604%

Q: Which “activity change, negative = cytotoxicity” value does the source give for NC(=O)C(Cl)Cl here?
A: -5.55%

Q: With Brc1ccc(Oc2ccc(Br)cc2Br)c(Br)c1 as the compound, how does the “activity change, negative = cytotoxicity” value read?
A: -27.6%

Q: With CCn1cc[n+](C)c1 (tested in a mixture with another compound) as the compound, how does the “activity change, negative = cytotoxicity” value read?
A: -20.6%

Q: Which Potency does the source give for CCC[CH2][Sn]([CH2]CCC)([O]C(C)=O)[O]C(C)=O here?
A: 1.97 µM (active)

Q: For CCCCN(CCCC)C(=S)[S-].CCCCN(CCCC)C(=S)[S-].[Ni+2], which “activity change, negative = cytotoxicity” value is on record?
A: 3.51%

Q: Which “activity change, negative = cytotoxicity” value does the source give for N#CSCc1ccccc1 here?
A: 1.95% [at 78.8 µM]

Q: For CCN(CC)C(=O)N[C@@H]1C=C2c3cccc4[nH]cc(c34)C[C@@H]2N(C)C1, which “activity change, negative = cytotoxicity” value is on record?
A: -3.45%

Q: For [Cl-].[Cl-].[Cl-].[Yb+3], which “activity change, negative = cytotoxicity” value is on record?
A: -1.4%

Q: Which “activity change, negative = cytotoxicity” value does the source give for OCC(Br)CBr (stereo not given) here?
A: 2.73% [at 78.8 µM]

Q: Which “activity change, negative = cytotoxicity” value does the source give for COC(=O)c1cc(Oc2ccc(Cl)cc2Cl)ccc1[N+](=O)[O-] here?
A: 1.08%

Q: Which “activity change, negative = cytotoxicity” value does the source give for CN1CCc2cc3c(cc2C1O)OCO3 (stereo not given) here?
A: 3.07% [at 78.8 µM]

Q: Which “activity change, negative = cytotoxicity” value does the source give for Oc1ccc(Cl)c(Cl)c1 here?
A: -0.754%

Q: With CCCCn1cc[n+](C)c1.[Cl][Fe-]([Cl])([Cl])[Cl] as the compound, how does the “activity change, negative = cytotoxicity” value read?
A: 13.5%

Q: Which “activity change, negative = cytotoxicity” value does the source give for CC(C)c1c(CN(C)C(C)Cc2ccccc2)n(C)n(-c2ccccc2)c1=O (stereo not given) here?
A: 13.6%

Q: With O=C(NC(=O)c1c(F)cccc1F)Nc1ccc(Oc2ccc(C(F)(F)F)cc2Cl)cc1F as the compound, how does the “activity change, negative = cytotoxicity” value read?
A: -9.58%

Q: For COC(=O)N(OC)c1ccccc1COc1ccn(-c2ccc(Cl)cc2)n1, which “activity change, negative = cytotoxicity” value is on record?
A: 1.49%

Q: For CC1(C)C(C=C(Cl)Cl)C1C(=O)OC(C#N)c1ccc(F)c(Oc2ccccc2)c1 (stereo not given), which “activity change, negative = cytotoxicity” value is on record?
A: 3.87%

Q: For CNC(=O)O/N=C(\C)C(C)S(C)(=O)=O (stereo not given), which “activity change, negative = cytotoxicity” value is on record?
A: 1.34% [at 765 µM]

Q: For CCCN, which “activity change, negative = cytotoxicity” value is on record?
A: 3.66% [at 78.8 µM]

Q: With CC1(C)[C@H](/C=C2\CCSC2=O)[C@@H]1C(=O)OCc1coc(Cc2ccccc2)c1 as the compound, how does the “activity change, negative = cytotoxicity” value read?
A: -5.35%

Q: With COc1ccc2[nH]cc(CCN(C(C)C)C(C)C)c2c1 as the compound, how does the “activity change, negative = cytotoxicity” value read?
A: 2.66% [at 78.8 µM]

Q: For c1cc[n+]2c(c1)-c1cccc[n+]1CC2, which “activity change, negative = cytotoxicity” value is on record?
A: 20.6%

Q: With CCc1cccc(C)c1N(C(=O)CCl)[C@@H](C)COC as the compound, how does the “activity change, negative = cytotoxicity” value read?
A: 0.548%

Q: For CCC[CH2][Sn]([CH2]CCC)([CH2]CCC)[O][Sn]([CH2]CCC)([CH2]CCC)[CH2]CCC, which Potency is on record?
A: 0.269 µM (active)

Q: Which “activity change, negative = cytotoxicity” value does the source give for [Cl-].[Cl-].[Sn+2] here?
A: -0.139%
